Screens from PubChem.
An excerpt weighted towards active compounds, which were near 3.8% of everything screened.
ATXN viability – Viability Counterscreen for Primary qHTS for Inhibitors of ATXN expression; Potency, µM (series often up to 56.7 µM), actives largely listed as cytotoxic; S2 cells (HEK-293 line with an ATXN2-luciferase reporter) viability, CellTiter-Fluor protease fluorescence, 24 h; AID 651635, 2014; 400,000 tested, 0.49% active; further: nearly all actives have a fitted effect of over 40% in size
ATXN2 expr inh – Primary qHTS for Inhibitors of ATXN expression. HEK-293 ATXN2-luciferase reporter, luminescence, 24 h. 360,000 tested, 0.72% active. Potency, µM (titrated, usually from 57 µM), without a hit: at the top dose activity change, negative = inhibition, actives largely listed as inhibitors; further: on the % scale 0 is the no-effect control and ±100 the full control effect; nearly all actives have a fitted effect of over 55% in size
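qHTS (up to 57 uM final) was run with 24 h compound exposure of reporter cells at 37 °C. Each well was multiplexed: SteadyGlo luminescence measured ATXN2-luciferase expression after a fluorogenic Gly-Phe-AFC viability readout (25 uM final).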
HT1080 IDH1KD tx – qHTS for induction of synthetic lethality in tumor cells producing 2HG: qHTS for the HT-1080-IDH1KD cell line. 360,000 tested, 2% active. Potency, µM (doses to about 46.1 µM), for the others: at the top dose activity, negative = toxicity, most hits filed as cytotoxic. AID 686971, 2013. HT-1080 IDH1 knockdown viability, ATP luminescence, 48 h;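 further: 0% = DMSO wells and -100% = cell-free medium wells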
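CellTiter-Glo luminescence after 48 h compound exposure at 37 degrees C of IDH1-knockdown HT-1080 cells in 5% FBS RPMI. %Activity scaled between DMSO wells and cell-free media wells, with curves fitted and assigned curve classes.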
HepG2 viability – qHTS for Inhibitors of TGF-b: Cytotox Counterscreen; 410,000 tested, 0.76% active; HepG2 CAGA-GFP viability, ATP luminescence, 18 h; AID 588856, 2011; Potency, µM (series often up to 46.1 µM), without a hit: at the top dose activity change, negative = cytotoxicity, usual class: cytotoxic
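HepG2 CAGA-GFP cells (1000/well, DMEM with 1% FBS) received compound, then TGF-beta at 500 pg/mL final, and were incubated 18 hours at 37 degrees C. Viability was read by CellTiter-Glo luminescence. Media-only wells were set as complete cell-killing and DMSO as no toxicity.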
TGFb inhibitor – qHTS for Inhibitors of TGF-b; HepG2 CAGA-GFP TGF-b/SMAD3 reporter, GFP fluorescence, 18 h; TGF-beta stimulated, 500 pg/mL final; 410,000 tested, 1.2% active; AID 588855, 2011; Potency, µM (doses to about 46.1 µM), for the others: top-dose activity, negative = inhibition, hits mostly inhibitors; further: on the % scale 0 is the no-effect control and ±100 the full control effect; nearly all actives have a fitted effect of over 65% in size
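Using HEPG2 CAGA-GFP reporter cells at 1000 cells/well, we pinned test compounds, stimulated with recombinant TGF-beta (500 pg/mL final) and measured total well GFP after 18 h.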
HT1080-NT tox – qHTS for induction of synthetic lethality in tumor cells producing 2HG: qHTS for the HT-1080-NT fibrosarcoma cell line; AID 686970, 2013; HT-1080-NT fibrosarcoma viability, CellTiter-Glo ATP luminescence, 48 h; Potency, µM (top dose mostly 46.1 µM), inactives show at the highest dose activity, negative = less viability, actives largely listed as cytotoxic; 360,000 tested, 1.6% active;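 further: NT is the 2HG producing partner of a matched IDH1 knockdown line; 0% = DMSO-treated cells and -100% = media-only wells without cells; nearly all actives have a fitted effect of over 55% in size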
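HT-1080-NT; 750 cells/well; 5% FBS RPMI; 48 h compound, 37 degrees C; CellTiter-Glo luminescence; curve fitting and curve-class assignment.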
* marks the source's active call; other numbers are inactive results; [ ] = dose if it differs, or a comment. The call rests on the fitted dose curve; in most records, active means well fitted curve in the direction sought with a large enough effect; inconclusive means small, poorly fitted or top-dose-only effect, or another doubt; inactive means no such curve, though single readings can be large; an effect the other way counts as inactive or inconclusive. Potency means the concentration at half of the fitted maximal effect.

For CCOc1ccc2nc(C)cc(Nc3ccc4c(c3)OCCO4)c2c1 the results were ATXN viability inconclusive, ATXN2 expr inh inconclusive, HT1080 IDH1KD tx inconclusive, HepG2 viability -81%, TGFb inhibitor 22µM* and HT1080-NT tox inconclusive.
O=C(/C=C/c1ccccc1)NC(=S)NNC(=O)Cc1cccs1 was read as ATXN viability inactive, ATXN2 expr inh -20%, HT1080 IDH1KD tx inconclusive, HepG2 viability -10%, TGFb inhibitor -26% and HT1080-NT tox inconclusive.
`S=C(NCc1ccco1)N/N=C/c1ccc(Cl)cc1` gave ATXN viability inactive, ATXN2 expr inh 1%, HT1080 IDH1KD tx 17%, HepG2 viability -90%, TGFb inhibitor 13µM* and HT1080-NT tox 10%.
O=C(CN1Cc2ccccc2OC(c2ccsc2)C1)NCC1OCCc2ccccc21 (stereo not drawn) was read as ATXN viability inactive.
Screening O=C(N/N=C/c1sc2ccccc2c1O)c1ccccc1 returned ATXN viability inactive, ATXN2 expr inh inconclusive, HT1080 IDH1KD tx 2.6µM*, HepG2 viability -53%, TGFb inhibitor -13% and HT1080-NT tox 8.2µM*.
For CSc1nc(C)cc(OCC(=O)N/N=C/c2ccccc2O)n1 the results were ATXN viability inactive, ATXN2 expr inh 14µM*, HT1080 IDH1KD tx inconclusive, HepG2 viability -22%, TGFb inhibitor inconclusive and HT1080-NT tox inconclusive.
`COc1cccc(N(C(=O)CCl)C(C(=O)NCCc2ccccc2)c2cccs2)c1` (stereo not drawn) gave ATXN viability 32µM*, ATXN2 expr inh inconclusive, HT1080 IDH1KD tx 1.3µM*, HepG2 viability -106%, TGFb inhibitor 13µM* and HT1080-NT tox 1.6µM*.
For NCCNc1ccc(C(=O)N2c3ccccc3Sc3ccccc32)cc1[N+](=O)[O-] the results were ATXN2 expr inh inconclusive, HT1080 IDH1KD tx 16µM*, HepG2 viability -64%, TGFb inhibitor 0% and HT1080-NT tox inconclusive.
Screening COc1ccc(-c2cc(C(=O)NCc3ccccc3)c3c(-c4ccccc4)[nH]nc3n2)cc1 returned ATXN viability inactive, ATXN2 expr inh 7%, HepG2 viability -18% and TGFb inhibitor -23%.
CCOC(=O)c1ccc(OCC2c3cc(OC)c(OC)cc3CCN2C(=O)Cc2ccc(F)cc2)cc1 (stereo not drawn) was read as ATXN viability inactive, ATXN2 expr inh -10%, HepG2 viability -33% and TGFb inhibitor -11%.
COc1ccc(Cn2ccnc2SCC(=O)Nc2ccc3c(c2)OCCO3)cc1 was read as HepG2 viability -3% and TGFb inhibitor -3%.
`COc1ccc(C[C@H]2CN3C(=NC[C@@H]3Cc3ccc(O)cc3)N2C[C@H](C)NC(=O)c2ccc(C)c(Br)c2)cc1` gave ATXN viability 22µM*, ATXN2 expr inh inconclusive, HT1080 IDH1KD tx -14%, HepG2 viability 18µM*, TGFb inhibitor 22µM* and HT1080-NT tox -15%.
Screening CCCNC(=O)COCc1cc(-c2ccc(F)cc2)on1 returned ATXN viability inactive, ATXN2 expr inh 11%, HepG2 viability -24% and TGFb inhibitor 17%.
`COc1ccc(NC(=O)c2cn3c4c(ccc(Cl)c4c2=O)OC(C)C3)cc1OC` (stereo not drawn) gave ATXN viability inactive, ATXN2 expr inh -3%, HepG2 viability -2% and TGFb inhibitor 0%.
